Holding throughout (experiment): DAPPL (digital affinity profiling via proximity ligation, sequencing); 10 mM Tris-HCl pH 7.5, 50 mM NaCl, 1 mM DTT, 4% glycerol, room temperature, 30 min; GST-TFs on glutathione beads, 16-mer random dsDNA library, 0.1% formaldehyde crosslink after washing; high values mean tight binding
The target in one assay is T1, FEV (Homo sapiens, UniProt Q99581 1-238).
T1 sequence: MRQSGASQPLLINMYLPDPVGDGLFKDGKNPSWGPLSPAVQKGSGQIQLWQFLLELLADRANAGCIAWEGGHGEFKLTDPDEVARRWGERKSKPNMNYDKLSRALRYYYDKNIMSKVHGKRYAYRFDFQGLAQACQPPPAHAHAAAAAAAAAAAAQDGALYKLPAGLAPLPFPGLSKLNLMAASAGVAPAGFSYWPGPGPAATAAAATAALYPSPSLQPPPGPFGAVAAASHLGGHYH
The settings on record: protein: recombinant; tags: N-terminal GST; dsDNA, one strand shown. In outline:
(§1)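 Binding signal is each hexamer's read frequency for a factor divided by its frequency in the tag-only sample. The factors were GST-fused human transcription factors from yeast, captured on glutathione beads, DNA-barcoded and pooled with that sample. Pools were incubated with 200 nmole of a random double-stranded 16-mer DNA library in Tris/NaCl/DTT/glycerol buffer at room temperature for 30 min, then washed, crosslinked with 0.1% formaldehyde, proximity-ligated with BsaI/T4 ligase (1 h, 37 °C), PCR-amplified and sequenced on an Illumina NextSeq500.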

The next assay concerns the target ETV5 (Homo sapiens, UniProt P41161 1-510). The settings on record: protein: recombinant; tags: N-terminal GST; dsDNA, one strand shown. The procedure, abridged:
as §1

The target of another assay is HSF1 (Homo sapiens, UniProt Q00613 1-529). Conditions: protein: recombinant; tags: N-terminal GST; chain copies: 3; dsDNA, one strand shown. In outline:
as §1

Another assay has as its target T2, SPIC (Homo sapiens, UniProt Q8N5J4 1-248).
T2 sequence: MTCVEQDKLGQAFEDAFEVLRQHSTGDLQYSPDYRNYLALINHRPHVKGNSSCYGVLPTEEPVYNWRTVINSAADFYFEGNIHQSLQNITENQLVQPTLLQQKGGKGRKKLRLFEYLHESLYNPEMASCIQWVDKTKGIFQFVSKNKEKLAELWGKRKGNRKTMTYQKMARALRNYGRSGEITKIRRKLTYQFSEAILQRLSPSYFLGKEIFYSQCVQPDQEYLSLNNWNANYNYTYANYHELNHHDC
Conditions: protein: recombinant; tags: N-terminal GST; dsDNA, one strand shown. In outline:
as §1

The target of a further assay is ELF4 (Homo sapiens, UniProt Q99607 1-663). The settings on record: protein: recombinant; tags: N-terminal GST; dsDNA, one strand shown. The procedure, abridged:
as §1

For a further assay, the target named is T3, ELK4 (Homo sapiens, UniProt P28324-2 1-405).
T3 sequence: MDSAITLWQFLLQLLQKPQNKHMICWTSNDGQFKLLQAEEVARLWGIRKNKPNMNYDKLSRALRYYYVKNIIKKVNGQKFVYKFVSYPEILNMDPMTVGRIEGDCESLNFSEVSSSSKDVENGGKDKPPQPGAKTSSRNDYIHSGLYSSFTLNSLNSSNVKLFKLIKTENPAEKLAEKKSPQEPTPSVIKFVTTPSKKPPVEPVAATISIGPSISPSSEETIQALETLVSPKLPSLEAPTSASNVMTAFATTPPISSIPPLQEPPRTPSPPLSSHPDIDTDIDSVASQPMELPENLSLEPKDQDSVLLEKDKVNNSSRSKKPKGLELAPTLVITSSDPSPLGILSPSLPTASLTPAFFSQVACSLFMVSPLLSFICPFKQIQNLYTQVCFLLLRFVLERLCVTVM
Conditions: protein: recombinant; tags: N-terminal GST; dsDNA, one strand shown. The procedure, abridged: as §1

The target of the next assay is T4, ETV2 (Homo sapiens, UniProt O00321 1-342).
T4 sequence: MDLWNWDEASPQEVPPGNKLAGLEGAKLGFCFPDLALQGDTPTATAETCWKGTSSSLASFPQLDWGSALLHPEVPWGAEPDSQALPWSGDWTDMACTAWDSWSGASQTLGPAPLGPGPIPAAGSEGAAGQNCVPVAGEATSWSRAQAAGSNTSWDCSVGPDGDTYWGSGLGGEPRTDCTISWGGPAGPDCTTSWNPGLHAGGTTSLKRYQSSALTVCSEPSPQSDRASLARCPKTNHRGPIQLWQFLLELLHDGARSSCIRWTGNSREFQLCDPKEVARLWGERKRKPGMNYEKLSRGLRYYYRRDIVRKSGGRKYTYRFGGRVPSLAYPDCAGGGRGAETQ
The settings on record: protein: recombinant; tags: N-terminal GST; dsDNA, one strand shown. In outline:
as §1

Another assay concerns the target T5, ELF3 (Homo sapiens, UniProt P78545 1-371).
T5 sequence: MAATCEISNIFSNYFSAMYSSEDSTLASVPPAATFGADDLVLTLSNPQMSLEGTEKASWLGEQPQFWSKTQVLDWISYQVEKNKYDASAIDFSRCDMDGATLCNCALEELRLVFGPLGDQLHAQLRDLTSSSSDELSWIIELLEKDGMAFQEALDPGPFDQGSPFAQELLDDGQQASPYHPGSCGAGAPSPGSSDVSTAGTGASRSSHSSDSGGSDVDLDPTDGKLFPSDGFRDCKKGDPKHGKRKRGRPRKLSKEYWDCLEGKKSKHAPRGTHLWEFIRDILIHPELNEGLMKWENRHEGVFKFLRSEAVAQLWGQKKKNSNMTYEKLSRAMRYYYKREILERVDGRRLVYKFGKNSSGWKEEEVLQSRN
Conditions: protein: recombinant; tags: N-terminal GST; dsDNA, one strand shown. The procedure, abridged:
as §1

The target in another assay is CRX (Homo sapiens, UniProt O43186 1-299). The settings on record: protein: recombinant; tags: N-terminal GST; dsDNA, one strand shown. In outline:
as §1

In a further assay the target is ETV1 (Homo sapiens, UniProt P50549 1-477). The settings on record: protein: recombinant; tags: N-terminal GST; dsDNA, one strand shown. In outline: as §1
Sequence of ETV1 (P50549 whole entry): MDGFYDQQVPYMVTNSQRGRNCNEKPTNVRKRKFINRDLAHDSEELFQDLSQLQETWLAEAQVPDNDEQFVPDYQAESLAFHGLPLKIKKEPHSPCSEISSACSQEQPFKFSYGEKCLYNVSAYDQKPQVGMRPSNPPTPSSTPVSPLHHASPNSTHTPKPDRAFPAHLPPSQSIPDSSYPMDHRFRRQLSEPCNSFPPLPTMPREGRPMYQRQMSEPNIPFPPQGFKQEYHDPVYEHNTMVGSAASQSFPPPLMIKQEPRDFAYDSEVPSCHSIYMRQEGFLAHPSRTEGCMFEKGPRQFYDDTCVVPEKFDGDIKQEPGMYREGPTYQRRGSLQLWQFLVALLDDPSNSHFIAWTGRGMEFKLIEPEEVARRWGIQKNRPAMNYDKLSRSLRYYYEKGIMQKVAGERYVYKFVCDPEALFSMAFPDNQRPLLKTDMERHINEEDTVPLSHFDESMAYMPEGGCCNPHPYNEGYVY
Another assay deals with T6, ERF (Homo sapiens, UniProt P50548 1-548).
T6 sequence: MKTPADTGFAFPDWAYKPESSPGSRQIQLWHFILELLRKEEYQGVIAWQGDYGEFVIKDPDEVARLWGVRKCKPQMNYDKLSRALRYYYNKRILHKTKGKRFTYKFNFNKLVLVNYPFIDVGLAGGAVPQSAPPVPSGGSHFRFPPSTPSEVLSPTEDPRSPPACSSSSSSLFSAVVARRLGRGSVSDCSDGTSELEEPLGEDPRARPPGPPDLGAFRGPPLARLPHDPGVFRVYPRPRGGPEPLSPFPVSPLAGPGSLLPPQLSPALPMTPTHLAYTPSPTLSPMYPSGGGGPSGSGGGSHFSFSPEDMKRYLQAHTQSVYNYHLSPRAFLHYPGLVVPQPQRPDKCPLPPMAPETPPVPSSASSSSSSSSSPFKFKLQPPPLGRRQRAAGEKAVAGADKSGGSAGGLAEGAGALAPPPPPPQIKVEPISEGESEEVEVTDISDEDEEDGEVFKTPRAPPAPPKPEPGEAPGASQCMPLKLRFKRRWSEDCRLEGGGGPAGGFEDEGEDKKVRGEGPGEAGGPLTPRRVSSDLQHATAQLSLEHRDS
The settings on record: protein: recombinant; tags: N-terminal GST; dsDNA, one strand shown. In outline: as §1

The next assay deals with T7, ETV3L (Homo sapiens, UniProt Q6ZN32 1-361).
T7 sequence: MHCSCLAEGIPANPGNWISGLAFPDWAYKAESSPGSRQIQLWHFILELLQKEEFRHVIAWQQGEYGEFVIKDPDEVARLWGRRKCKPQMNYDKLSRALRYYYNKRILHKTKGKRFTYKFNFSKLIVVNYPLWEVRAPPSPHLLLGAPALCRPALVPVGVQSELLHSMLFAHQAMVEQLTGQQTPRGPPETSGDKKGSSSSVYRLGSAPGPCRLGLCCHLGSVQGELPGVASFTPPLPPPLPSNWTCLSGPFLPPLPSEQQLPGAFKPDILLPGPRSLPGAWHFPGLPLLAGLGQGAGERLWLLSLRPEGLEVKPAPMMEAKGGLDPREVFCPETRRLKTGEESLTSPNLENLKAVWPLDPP
Conditions: protein: recombinant; tags: N-terminal GST; dsDNA, one strand shown. In outline: as §1

For the next assay, the target named is T8, ETS2 (Homo sapiens, UniProt P15036 1-469).
T8 sequence: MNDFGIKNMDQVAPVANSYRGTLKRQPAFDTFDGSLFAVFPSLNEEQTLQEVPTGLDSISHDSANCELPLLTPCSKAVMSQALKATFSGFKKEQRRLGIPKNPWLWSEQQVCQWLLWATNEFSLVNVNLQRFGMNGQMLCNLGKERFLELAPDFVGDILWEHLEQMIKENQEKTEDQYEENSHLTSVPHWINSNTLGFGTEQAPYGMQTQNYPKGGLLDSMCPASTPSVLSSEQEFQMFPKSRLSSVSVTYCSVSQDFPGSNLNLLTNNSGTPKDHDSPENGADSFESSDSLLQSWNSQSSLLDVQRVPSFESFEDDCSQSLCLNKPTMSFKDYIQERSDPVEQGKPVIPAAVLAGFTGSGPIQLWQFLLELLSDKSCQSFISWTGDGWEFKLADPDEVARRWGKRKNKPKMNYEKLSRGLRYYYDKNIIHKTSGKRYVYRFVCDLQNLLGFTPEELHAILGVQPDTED
The settings on record: protein: recombinant; tags: N-terminal GST; dsDNA, one strand shown. The procedure, abridged: as §1

For a further assay, the target named is T9, SPDEF (Homo sapiens, UniProt O95238 1-335).
T9 sequence: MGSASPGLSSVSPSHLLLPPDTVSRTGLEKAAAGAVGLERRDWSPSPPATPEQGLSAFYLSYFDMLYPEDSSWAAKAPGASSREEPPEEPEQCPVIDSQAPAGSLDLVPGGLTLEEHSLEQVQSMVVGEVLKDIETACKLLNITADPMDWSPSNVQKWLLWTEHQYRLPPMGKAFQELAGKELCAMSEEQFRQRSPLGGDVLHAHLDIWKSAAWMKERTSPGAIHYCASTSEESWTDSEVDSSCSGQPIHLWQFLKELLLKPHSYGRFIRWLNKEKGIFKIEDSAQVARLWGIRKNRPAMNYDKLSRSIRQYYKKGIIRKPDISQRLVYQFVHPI
Conditions: protein: recombinant; tags: N-terminal GST; dsDNA, one strand shown. The procedure, abridged: as §1

A further assay deals with T10, ETV7 (Homo sapiens, UniProt Q9Y603 1-341).
T10 sequence: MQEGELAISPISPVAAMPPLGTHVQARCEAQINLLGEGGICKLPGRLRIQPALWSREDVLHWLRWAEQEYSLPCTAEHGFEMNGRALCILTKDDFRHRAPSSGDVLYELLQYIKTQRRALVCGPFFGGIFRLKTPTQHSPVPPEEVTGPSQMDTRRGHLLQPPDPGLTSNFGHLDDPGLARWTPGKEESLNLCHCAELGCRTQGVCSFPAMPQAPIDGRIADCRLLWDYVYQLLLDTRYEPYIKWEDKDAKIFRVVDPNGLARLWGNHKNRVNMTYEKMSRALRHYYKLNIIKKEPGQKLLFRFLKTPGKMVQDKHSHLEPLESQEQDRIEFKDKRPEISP
Conditions: protein: recombinant; tags: N-terminal GST; dsDNA, one strand shown. In outline:
as §1

For the next assay, the target named is T11, ELF5 (Homo sapiens, UniProt Q9UKW6-2 1-255).
T11 sequence: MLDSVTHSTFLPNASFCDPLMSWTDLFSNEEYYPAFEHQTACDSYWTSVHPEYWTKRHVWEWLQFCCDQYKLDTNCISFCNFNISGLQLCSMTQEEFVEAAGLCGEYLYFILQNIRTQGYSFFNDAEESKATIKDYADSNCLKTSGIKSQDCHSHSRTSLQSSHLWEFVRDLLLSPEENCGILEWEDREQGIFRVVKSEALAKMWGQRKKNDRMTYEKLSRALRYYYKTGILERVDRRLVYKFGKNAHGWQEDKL
Conditions: protein: recombinant; tags: N-terminal GST; dsDNA, one strand shown. In outline: as §1

The next assay addresses T12, ETV3 (Homo sapiens, UniProt P41162-2 1-143).
T12 sequence: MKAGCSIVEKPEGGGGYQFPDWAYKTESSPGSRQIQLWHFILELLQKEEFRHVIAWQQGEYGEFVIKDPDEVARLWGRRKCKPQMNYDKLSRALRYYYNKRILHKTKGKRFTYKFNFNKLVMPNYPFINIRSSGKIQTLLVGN
Conditions: protein: recombinant; tags: N-terminal GST; dsDNA, one strand shown. In outline: as §1

For another assay, the target named is ETV6 (Homo sapiens, UniProt P41212 1-452). The settings on record: protein: recombinant; tags: N-terminal GST; dsDNA, one strand shown. The procedure, abridged: as §1
Sequence of ETV6 (P41212 whole entry): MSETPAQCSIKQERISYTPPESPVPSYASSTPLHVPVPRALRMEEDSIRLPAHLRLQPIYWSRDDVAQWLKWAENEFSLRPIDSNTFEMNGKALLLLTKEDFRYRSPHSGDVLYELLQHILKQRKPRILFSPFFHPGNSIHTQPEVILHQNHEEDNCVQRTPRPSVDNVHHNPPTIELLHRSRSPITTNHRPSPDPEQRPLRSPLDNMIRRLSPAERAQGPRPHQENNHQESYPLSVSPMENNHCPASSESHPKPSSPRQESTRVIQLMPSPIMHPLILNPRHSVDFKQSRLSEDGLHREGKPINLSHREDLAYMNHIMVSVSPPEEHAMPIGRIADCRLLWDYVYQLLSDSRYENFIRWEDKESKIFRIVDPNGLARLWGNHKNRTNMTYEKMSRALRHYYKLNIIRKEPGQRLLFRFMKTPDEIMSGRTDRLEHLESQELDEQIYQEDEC

Sequence of CRX (O43186 whole entry): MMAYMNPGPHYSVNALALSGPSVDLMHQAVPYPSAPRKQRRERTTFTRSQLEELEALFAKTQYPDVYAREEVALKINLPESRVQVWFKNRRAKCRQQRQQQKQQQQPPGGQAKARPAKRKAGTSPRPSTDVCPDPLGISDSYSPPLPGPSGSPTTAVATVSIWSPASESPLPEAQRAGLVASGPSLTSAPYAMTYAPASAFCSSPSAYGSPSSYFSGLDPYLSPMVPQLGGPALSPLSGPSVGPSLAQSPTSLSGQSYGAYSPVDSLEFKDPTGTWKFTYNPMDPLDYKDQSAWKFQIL
Sequence of HSF1 (Q00613 whole entry): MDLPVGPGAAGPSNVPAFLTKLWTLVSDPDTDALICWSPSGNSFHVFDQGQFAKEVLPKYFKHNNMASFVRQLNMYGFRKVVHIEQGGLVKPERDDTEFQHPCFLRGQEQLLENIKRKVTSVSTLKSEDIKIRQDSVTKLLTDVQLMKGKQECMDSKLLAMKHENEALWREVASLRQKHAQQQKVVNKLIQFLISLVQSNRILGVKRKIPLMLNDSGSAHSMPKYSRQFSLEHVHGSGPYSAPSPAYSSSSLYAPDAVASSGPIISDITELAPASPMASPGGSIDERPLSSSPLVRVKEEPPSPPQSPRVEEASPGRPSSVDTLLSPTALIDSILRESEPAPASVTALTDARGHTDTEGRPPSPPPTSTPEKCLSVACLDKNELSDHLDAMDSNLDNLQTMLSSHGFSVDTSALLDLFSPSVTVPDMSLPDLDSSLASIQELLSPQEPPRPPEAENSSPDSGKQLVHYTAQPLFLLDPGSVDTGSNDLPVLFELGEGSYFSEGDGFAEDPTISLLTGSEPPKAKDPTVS
Sequence of ETV5 (P41161 whole entry): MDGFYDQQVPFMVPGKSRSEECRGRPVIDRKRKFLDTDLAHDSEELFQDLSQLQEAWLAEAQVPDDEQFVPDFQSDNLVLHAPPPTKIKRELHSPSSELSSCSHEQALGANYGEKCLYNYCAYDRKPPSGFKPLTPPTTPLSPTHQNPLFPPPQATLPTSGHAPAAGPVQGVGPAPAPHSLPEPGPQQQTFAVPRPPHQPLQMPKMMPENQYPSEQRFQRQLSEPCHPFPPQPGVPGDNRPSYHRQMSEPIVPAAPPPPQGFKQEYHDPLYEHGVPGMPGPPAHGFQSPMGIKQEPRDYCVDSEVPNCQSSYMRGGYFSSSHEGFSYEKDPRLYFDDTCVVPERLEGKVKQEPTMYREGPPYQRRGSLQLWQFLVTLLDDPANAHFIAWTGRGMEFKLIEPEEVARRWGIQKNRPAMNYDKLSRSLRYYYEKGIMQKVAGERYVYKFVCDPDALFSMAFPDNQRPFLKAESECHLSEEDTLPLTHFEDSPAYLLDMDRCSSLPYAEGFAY
Sequence of ELF4 (Q99607 whole entry): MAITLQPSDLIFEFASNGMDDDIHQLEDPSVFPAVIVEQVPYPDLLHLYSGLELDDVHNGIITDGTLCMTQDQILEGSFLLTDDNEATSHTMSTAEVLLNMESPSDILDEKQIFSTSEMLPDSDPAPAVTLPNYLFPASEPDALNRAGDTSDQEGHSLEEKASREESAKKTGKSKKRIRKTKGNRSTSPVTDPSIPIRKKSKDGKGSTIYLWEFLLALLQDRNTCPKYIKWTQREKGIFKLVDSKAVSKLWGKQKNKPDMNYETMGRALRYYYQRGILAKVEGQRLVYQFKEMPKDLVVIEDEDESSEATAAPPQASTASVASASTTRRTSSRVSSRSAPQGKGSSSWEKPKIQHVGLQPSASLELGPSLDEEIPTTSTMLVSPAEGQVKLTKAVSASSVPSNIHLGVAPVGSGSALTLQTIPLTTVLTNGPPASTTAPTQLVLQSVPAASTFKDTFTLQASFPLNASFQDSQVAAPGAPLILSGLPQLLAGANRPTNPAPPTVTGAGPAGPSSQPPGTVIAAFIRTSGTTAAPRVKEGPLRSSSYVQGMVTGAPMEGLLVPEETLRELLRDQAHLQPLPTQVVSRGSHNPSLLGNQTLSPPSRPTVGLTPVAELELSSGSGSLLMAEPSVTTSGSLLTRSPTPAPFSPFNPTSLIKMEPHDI

For TCCATG, the binding signal with FEV was 1.11 fold enrichment (6-mer frequency, TF over GST control); in the assay with ETV5 it was 1.2 fold enrichment (6-mer frequency, TF over GST control); with HSF1 it was 1.1 fold enrichment (6-mer frequency, TF over GST control); with SPIC, 1.05 fold enrichment (6-mer frequency, TF over GST control); with ELF4, 1.16 fold enrichment (6-mer frequency, TF over GST control); with ELK4, 1.25 fold enrichment (6-mer frequency, TF over GST control). For the same sequence, the binding signal is 1.2 fold enrichment (6-mer frequency, TF over GST control) in the assay with ETV2; 1.25 fold enrichment (6-mer frequency, TF over GST control) in the assay with ELF3; 1.13 fold enrichment (6-mer frequency, TF over GST control) with CRX; 1.09 fold enrichment (6-mer frequency, TF over GST control) in the assay with ETV1; 1.1 fold enrichment (6-mer frequency, TF over GST control) with ERF; 1.17 fold enrichment (6-mer frequency, TF over GST control) in the assay with ETV3L. Besides, the binding signal was 1.1 fold enrichment (6-mer frequency, TF over GST control) in the assay with ETS2; 1.1 fold enrichment (6-mer frequency, TF over GST control) with SPDEF; 1.03 fold enrichment (6-mer frequency, TF over GST control) with ETV7; 1.11 fold enrichment (6-mer frequency, TF over GST control) with ELF5; 1.19 fold enrichment (6-mer frequency, TF over GST control) in the assay with ETV3; 1.2 fold enrichment (6-mer frequency, TF over GST control) with ETV6.

Source of the values: paper PMC7862700, “An all-to-all approach to the identification of sequence-specific readers for epigenetic DNA modifications on cytosine”.
